Data as given in the supplement of paper PMC5940239.
Unmarked numbers belong to inactive results.

Test system: Madurella mycetomatis MM55
Experiment: percent growth relative to solvent control; higher = less inhibition, active = 20 or less
Conditions: 100 µM; 7 days

| Structure (SMILES) | percent growth [%] |
| --- | --- |
| Cc1ccc2cc(C3NC(=O)c4ccccc4N3)c(Cl)nc2c1 (stereo not drawn) | 139 |
| Clc1cccc(CO[C@H]2CCc3ccccc3[C@@H]2n2ccnn2)c1 | 64.8 |
| CN(C(=O)c1cc2c(-c3cncnc3)cccc2[nH]1)c1ccccc1 | 51.3 |
| O=C(C1CCN(c2nnc(-n3cccc3)s2)CC1)N1CCC(Cc2ccccc2)CC1 | 108 |
| COc1cccc(NC(=O)c2c(NC(=O)c3cccnc3)sc3c2CCC3)c1 | 50.9 |
| COc1cc(Br)cc2cc(C(=O)Nc3cccc(C(F)(F)F)c3)c(=O)oc12 | 125 |
| CC(=O)NC[C@@H]1CN(c2ccc(N3CCOCC3)c(F)c2)C(=O)O1 | 107 |
| CC(C)(C)n1nc(Cc2cccc3ccccc23)c2c(N)ncnc21 | 69.6 |
| COC(=O)c1c(NC(=O)c2cc3ccccc3oc2=O)sc2c1CCN(Cc1ccccc1)C2 | 111 |
| Cc1nnc(NC(=O)c2cn(-c3ccccc3)nc2-c2ccccc2C)o1 | 92.6 |
| CS(=O)(=O)Cc1nc2ccccc2oc1=O | 87.9 |
| O=C(NCc1cc(Cl)cc(Cl)c1)c1c(C(F)(F)F)nc2ccccn12 | 107 |
| CO[C@H]1/C=C/O[C@@]2(C)Oc3c(C)c(O)c4c(O)c(/c(=C/NN5CCN(C)CC5)c(O)c4c3C2=O)=N\C(=O)/C(C)=C\C=C/[C@H](C)[C@H](O)[C@@H](C)[C@@H](O)[C@@H](C)[C@H](OC(C)=O)[C@@H]1C | 92.6 |
| Nc1ncnc2c1c(Cc1cccc3ccccc13)nn2CC1CCNCC1 | 132 |
| CC(C)(C)c1cc(C(=O)Nc2cccnc2)cc(C(=O)Nc2cccnc2)c1 | 153 |
| COc1ccc(Nc2ccccc2NC(=O)c2ccc(O)nc2)cc1 | 85.8 |
| CC(C(=O)Nc1ccc2oc(-c3ccncc3)nc2c1)c1ccccc1 (stereo not drawn) | 77 |
| Cc1cc(Cl)c(S(=O)(=O)N2CCCC2)cc1OCC(=O)NC1CCCCC1 | 104 |
| FC(F)(F)c1cccc(-c2nc3c(NCc4ccncc4)nccc3[nH]2)c1 | 72.4 |

| Structure (SMILES) | percent growth [%] |
| --- | --- |
| COc1cccc(OCC(=O)c2ccc(Br)cc2)c1 | 81.3 |
| COc1ccc(-c2nn(C(C)C)c3ncnc(N)c23)cc1OC | 22.9 |
| COC(=O)c1cccc2oc(-c3cccc(OC)c3NC(=O)c3cc(-c4ccccc4)on3)nc12 | 123 |
| COc1ccc(C2=NCCN2)cc1-c1cn(-c2cccc(C3=NCCN3)c2)nn1 | 94 |
| O=C(Nc1cnc2ccccc2c1)c1cccc(-n2cnnn2)c1 | 94.2 |
| COc1cc(C2=NCCN2)ccc1-c1cn(-c2cccc(C3=NCCN3)c2)nn1 | 61 |
| CS(=O)(=O)N1CCC(Cn2nc(Cc3cccc4ccccc34)c3c(N)ncnc32)CC1 | 92.8 |
| CCC(C)NC(=O)c1ccc(NC(=O)C2(c3ccccc3)CCCC2)cc1 (stereo not drawn) | 96.7 |
| O=C(NCc1ccoc1)N1CCN(Cc2ccc3c(c2)OCO3)CC1 | 92.5 |
| COc1cccn2c(C(=O)N3CCCCC3)c(C(F)(F)F)nc12 | 85.7 |
| Cc1noc(C)c1C(=O)N1CCCC(c2[nH]c3c(C)cccc3c2-c2ccncc2)C1 (stereo not drawn) | 51.6 |
| Cc1[nH]c2cc(F)cc(F)c2c(=O)c1-c1ccc(Oc2ccc(OC(F)(F)F)cc2)cc1 | 95.7 |
| O=C(C(Cc1c[nH]c2ccccc12)NS(=O)(=O)c1ccc(Cl)cc1)N1CCCCC1 (stereo not drawn) | 43.6 |
| CC(Oc1cccc(Cl)c1)C(=O)Nc1ccc2oc(-c3ccncc3)nc2c1 (stereo not drawn) | 51.2 |
| Cc1cc(NC(=O)c2ccc(Oc3ccc(Cl)cc3O)o2)no1 | 135 |
| CS(=O)(=O)N1CCC(CCn2nc(Cc3cccc4ccccc34)c3c(N)ncnc32)CC1 | 81.9 |
| O=C(CN1CCOCC1)Nc1ccc2ncnc(Nc3ccc(OCc4cccc(F)c4)c(Cl)c3)c2c1 | 79.4 |
| CC(C)(C)c1cnc(NC(=O)c2ccccc2O)s1 | 99.3 |
| CCOc1ccc(-c2nc(NC(=O)CS(=O)(=O)c3ccccc3)sc2C)cc1 | 51.4 |
